From PubChem BioAssay (NCATS)
Records with an inconclusive call do not appear. Entries that show only a call come without a potency. Active and inactive are the calls of the source. The call rests on the fitted dose curve.

What follows are compounds tested against Atrial natriuretic peptide receptor 1 (Homo sapiens) (UniProt P16066) (assay: Natriuretic polypeptide receptor (hNpr1) antagonism - Pilot CMLD screen (AID 1347052)). Conditions: HEK293 hNpr1 GloSensor cGMP luminescence, ANP-stimulated; series mostly up to 9.22 µM.
Atrial natriuretic peptide receptor 1 (Homo sapiens), sequence (P16066 whole entry, looked up, the tested form may be a part): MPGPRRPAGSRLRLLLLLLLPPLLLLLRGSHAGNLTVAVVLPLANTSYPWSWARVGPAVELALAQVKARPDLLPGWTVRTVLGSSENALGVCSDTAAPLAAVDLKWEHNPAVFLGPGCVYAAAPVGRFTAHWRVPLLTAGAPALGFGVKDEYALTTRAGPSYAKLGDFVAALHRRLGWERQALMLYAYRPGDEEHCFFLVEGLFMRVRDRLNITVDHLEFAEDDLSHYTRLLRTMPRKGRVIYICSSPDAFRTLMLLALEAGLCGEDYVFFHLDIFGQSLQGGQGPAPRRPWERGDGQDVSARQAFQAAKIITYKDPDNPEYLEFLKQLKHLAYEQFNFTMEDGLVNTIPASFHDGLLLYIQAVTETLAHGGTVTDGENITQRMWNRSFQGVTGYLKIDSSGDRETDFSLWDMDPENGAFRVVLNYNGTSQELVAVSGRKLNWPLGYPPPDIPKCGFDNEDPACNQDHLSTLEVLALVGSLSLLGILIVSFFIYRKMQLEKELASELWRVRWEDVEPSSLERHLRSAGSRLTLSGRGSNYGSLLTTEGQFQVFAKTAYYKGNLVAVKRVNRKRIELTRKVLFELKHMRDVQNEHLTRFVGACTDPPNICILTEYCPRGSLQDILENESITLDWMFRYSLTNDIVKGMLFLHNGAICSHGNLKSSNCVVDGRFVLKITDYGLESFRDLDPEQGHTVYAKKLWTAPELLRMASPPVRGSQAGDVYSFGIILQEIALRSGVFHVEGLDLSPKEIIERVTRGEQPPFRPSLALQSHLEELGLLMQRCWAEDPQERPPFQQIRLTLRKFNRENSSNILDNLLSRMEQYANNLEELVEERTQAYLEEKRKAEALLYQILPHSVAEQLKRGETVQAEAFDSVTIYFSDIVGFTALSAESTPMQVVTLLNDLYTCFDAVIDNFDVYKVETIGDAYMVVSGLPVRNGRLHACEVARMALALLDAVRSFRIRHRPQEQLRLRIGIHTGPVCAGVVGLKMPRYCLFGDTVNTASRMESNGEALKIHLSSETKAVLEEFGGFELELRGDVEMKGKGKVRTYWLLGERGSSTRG
Experimental: In order to identify small molecular compounds that inhibit the hNpr1 receptor we developed a high-throughput assay to measure inhibition of the guanylate cyclase activity of the receptor. cGMP production was measured using a circular permutated Firefly luciferase (FLuc) enzyme functionally linked to the cGMP binding domain of human phosphodiesterase 5 (GloSensor technology pGS-40F, (Fan, F. et al. 2008). The cGMP-sensor was expressed in human embryonic kidney 293 (HEK-293) cells and FLuc activity was measured after stimulation with hNrp agonist peptide. hNrp agonists activates the receptor's associated guanylyl cyclase (GC) domain producing cGMP which then binds to the GloSensor resulting in FLuc activation, the enzymatic activity of which can be measured as bioluminescence with addition of luciferin substrate.
This assay was initially piloted by testing with a small library of specialty compounds.
PROTOCOL TABLES (as described by Inglese J, Shamu CE and Guy RK. 2007)
SEQUENCE No. (e.g., 1, 2, 3, etc.); […] (e.g., Cells, Incubation, Reagent, etc.); VALUE and DESCRIPTION.
1. Cells. Seed 1500 HEK293 cGMP-sensor cells expressing hNpr1 per well in 4uL into Greiner 1536-well white/solid bottom high base, tissue culture-treated plates.
2. Incubation. Incubate plated cells at 37C in 5% CO2, 95% RH overnight.
3. Reagent. Add 1uL per well GloSensor reagent from Promega (2% final concentration) or CO2 independent media vehicle control to respective columns of Greiner 1536-well plates.
4. Incubation. Incubate plated cells at room temperature for 2 h, protect from light.
5. Compounds. Library compounds and A-71915 control added at 23 nL per well, transferred by Pin Tool.
6. Incubation. Incubate plated cells for 30 min. at room temperature, protect from light.
7. Detector. GloSensor baseline pre-read luminescence measured using CCD-based camera (Viewlux).
8. Compound. Add 1uL of hNppA peptide to 0.1 nM final concentration to stimulate hNpr1 or CO2 independent media as vehicle control.
9. Incubation. Incubate treated cells at room temperature for 20 min., protect from light.
10. Detector. GloSensor post-hNppA luminescence measured using CCD-based camera (Viewlux).
NOTES (numbers refer to Sequence numbers above)
1. HEK293 cells expressing hNpr1 and GIP/pGS-40F grown to 85-95% confluence (48-72 h) in T175 culture flasks (CO2 independent media supplemented with 10% FBS, 1% Pen/Strep antibiotics and 1 ug/mL puromycin). Trypsinize and harvest cells from T175 culture flasks and filter through 40 um cell strainer. Cells counted with Invitrogen Countess (30,000,000 - 50,000,000 cells/flask). Cells diluted to a final concentration of 375 cells/uL in CO2 independent media and a Millipore multidrop used to dispense 1500 cells per well (4uL/well) into 13 1536-well Greiner White/Solid bottom, high base tissue-culture treated (TC) plates and one Aurora 1536-well Black/Clear bottom, low base, TC plate (for visual inspection of cell health throughout the duration of the assay).
2. Cells incubated overnight at ambient temperature, 24 h. at 37C in 95% RH incubator protected from light, covered with metal lid with gas-exchange holes.
3. Prepare GloSensor Reagent (Promega): Reconstitute GloSensor luciferase substrate by adding 8.2mL Hepes buffer to 250mg substrate, mix well, protect from light and stored at -80C. Prepare a fresh 12% GloSensor solution in CO2 independent supplemented plating media (see above). Mix well and store at ambient temperature, protected from light. 1uL 12% GloSensor Luciferase Reagent added (2% final concentration) to respective columns of 13 x 1536-well Greiner plate with BioRaptr, 1uL CO2 independent plating media added to respective columns as vehicle control with BioRaptr.
4. Cells incubated for 2 h. at ambient temperature, protected from light with metal lid with gas-exchange holes.
5. A-71915 stock solution prepared (10 mM in DMSO). […]
For `CCN1C(=O)[C@@H]2[C@H]3[C@H](O)[C@H](O)CC(=NOCC[C@@H]4C=C[C@H](OC(C)=O)[C@@H](COC(C)=O)O4)[C@@H]3CC[C@H]2C1=O`, the Potency was “inactive”.
With `COC(=O)CC=C[C@@H](C)[C@H](NC(=O)OCC(Cl)(Cl)Cl)c1cccc(OC)c1` the Potency was “inactive”.
For `CC1=CC[C@@H](COc2ccccc2)O[C@@]2(C1)C(=O)Nc1cccc(Br)c12`, the Potency was “inactive”.
`CC1=CC[C@@H](C)O[C@@]2(C1)C(=O)Nc1cccc(Br)c12` was tested, and the Potency was “inactive”.
`CC(C)=CCCC(C)=CCN1C(=O)[C@]2(O[C@H](C)CC3=CCCC32)c2c(Br)cccc21` (stereo not given in full) was tested, and the Potency was “inactive”.
`COc1ccc(-c2nc3c(c4c2C[C@H](c2ccccc2)OC4)CN(S(=O)(=O)c2ccc(C)cc2)CC3)c(C)c1` was tested, and the Potency was “inactive”.
`C=CCOC(=O)C(C(C)=O)[C@@H](NC(=O)OC)c1cccs1` (stereo not given in full) was tested, and the Potency was “inactive”.
In the case of `CC=COC(=O)N[C@@H](c1ccccc1)[C@]1(C(C)=O)CCOC1=O`, the Potency is reported as “inactive”.
`COCCN1C(=O)NC(c2cccc(C(F)(F)F)c2)C(C(C)=O)=C1C` (stereo not given) was tested, and the Potency was “inactive”.
`CCN1C(=NCC(C)C)NC(c2cccc(F)c2)C(C(=O)OC)=C1C` (stereo not given) was tested, and the Potency was “inactive”.
With `C=C(CCN1C=C(C(C)=O)C(c2ccccc2)NC1=O)c1ccc(OC)cc1` (stereo not given) the Potency was “inactive”.
For `COc1ccc2c(c1)O[C@H](c1ccc3c(c1)OCO3)[C@@H](OC(=O)N[C@H]1CCCc3ccccc31)C2=O`, the Potency was “inactive”.
With `COc1cc2c(cc1OC)[C@@H]1O[C@](c3ccsc3)(C2)Oc2cc(-c3ccccc3)oc(=O)c21` the Potency was “inactive”.
For `CCN1C(=NCc2ccc(OC)cc2)NC(c2ccccc2)C(C(=O)OC)=C1C` (stereo not given), the Potency was “inactive”.
For `COC(=O)C1=C[C@@]2(c3ccc(OC)cc3[C@@H](OC)[C@@H]2C)[C@@H]2C=C[C@@H]1C2`, the Potency was “inactive”.
With `COCCN1C(=O)NC(c2cccc(F)c2)C(C(=O)OC)=C1C` (stereo not given) the Potency was “inactive”.
For `CCOC(=O)CN1C(=O)[C@]2(O[C@H](C)CC3=CCCC32)c2c(Br)cccc21` (stereo not given in full), the Potency was “inactive”.
In the case of `COc1ccc(-c2nc(-c3ccccc3)c(NCc3ccccc3)o2)cc1`, the Potency is reported as “inactive”.
In the case of `COC(=O)CC=C[C@@H](C)[C@H](O)c1ccccc1Br`, the Potency is reported as “inactive”.
For `O=C1CCCC=C1C(O)COCc1ccccc1` (stereo not given), the Potency was “inactive”.
In the case of `C=CCOC(=O)NC(c1ccc(F)c(F)c1)S(=O)(=O)c1ccc(Cl)cc1` (stereo not given), the Potency is reported as “inactive”.
In the case of `C=C(C[C@@]1(C(=O)OC)C=C[C@@H](C)[C@H](c2ccccc2Br)N1C(=O)C(F)(F)F)c1ccccc1`, the Potency is reported as “inactive”.
With `CCOC(=O)CN1C(=O)[C@]2(OC[C@@H]3Cc4ccccc4[C@H]3C=C2C)c2ccccc21` the Potency was “inactive”.
For `CCCCc1cc2c(cn1)=C(OC(=O)CCC(=O)OC)C(C)(OC(=O)CC)C(=O)C=2` (stereo not given), the Potency was “inactive”.
For `CCOC(=O)CN1C(=O)[C@]2(O[C@H](COc3ccccc3)CC3=C2CCC3)c2ccccc21`, the Potency was “inactive”.
For `CC(=O)OC[C@H]1O[C@H](CCON=C(C)CCC(=O)OC[C@H]2O[C@H](C#Cc3ccccc3)C=C[C@H]2Oc2ccc(C)cc2)C=C[C@H]1OC(C)=O`, the Potency was “inactive”.
For `C=C[C@H]1CCC=C2C(=O)CCC[C@H]21`, the Potency was “inactive”.
`CCOC(=O)N1C2=NC(C(=O)OC)=C(C(=O)OC)[C@@H]3N(C)c4ccccc4[C@]23C[C@H]1C(=O)OC` was tested, and the Potency was “inactive”.
`COCCN1C(=O)NC(c2ccc(Br)cc2)C(C(C)=O)=C1C` (stereo not given) was tested, and the Potency was “inactive”.
With `COc1cc2c(cc1OC)[C@@]1(c3ccccc3)CCCC[C@H]1[C@@H]2NC(=O)C(F)(F)F` the Potency was “inactive”.
For `CCOC(=O)CCN1C(=O)[C@@H]2[C@H]3[C@H](O)[C@H](O)CC(=NNC(=O)OCc4ccccc4)[C@H]3CC[C@H]2C1=O`, the Potency was “inactive”.
With `COc1ccc2c(c1)C(NC(=O)C(F)(F)F)CC21CCCCC1` (stereo not given) the Potency was “inactive”.
With `C[C@H](ON=C1[C@H]2CCn3c(=O)n(-c4ccccc4)c(=O)n3[C@@H]2[C@H](O)[C@@H]2O[C@H]12)c1cn([C@H](CO)Cc2ccccc2)nn1` the Potency was “inactive”.
`C#CCN1C(=O)[C@@]2(CC(C)=CC[C@@H](C)O2)c2ccccc21` was tested, and the Potency was “inactive”.
`COC(=O)[C@@H]1C=C[C@H](C)[C@H](CCOc2ccccc2)O1` was tested, and the Potency was “inactive”.
With `O=C1C2=C(C(=O)c3ccccc31)[C@H]1O[C@](c3ccsc3)(Cc3c1ccc1ccccc31)O2` the Potency was “inactive”.
With `CCN1C(=O)[C@@H]2[C@H]3[C@H](O)[C@H](O)CC(=NOC[C@H]4O[C@H](c5ccccc5)C=C[C@H]4Oc4ccc(OC)cc4)[C@@H]3CC[C@H]2C1=O` the Potency was “inactive”.
`CC(=O)Nc1ccc(S(=O)(=O)N2CCc3nc(-c4ccccc4)c4c(c3C2)CO[C@@H](C)C4)cc1` was tested, and the Potency was “inactive”.
For `C=C(C(=O)C(C)(C)O)C(O)c1ccc([N+](=O)[O-])cc1` (stereo not given), the Potency was “inactive”.
For `CCCNC(=O)OC[C@H]1O[C@H](CCON=C(C)CCN2CCCCc3nc(C)c(C)cc32)C=C[C@H]1Oc1ccc(OC)cc1`, the Potency was “inactive”.
